In the supplement of paper PMC10127200:
Where a name gives a salt, the structure may show the parent alone.

Columns and labels:
Assay in all cases: Euclidean distance of Cell Painting phenotypic profile (signed KS, 77 features) to DMSO centroid (dimensionless distance); 5 or 10 uM (library dependent); higher = stronger phenotypic change vs DMSO (phenoactivity)
Conditions in all cases: 48 h
786-O = tested on: 786-O
Outline: (§1)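 Harmony extracted 77 features from 20X confocal images (9 fields/well) of stained cells, scoring each as a signed Kolmogorov-Smirnov statistic against same-plate vehicle wells. The cells, five cancer lines and a healthy fibroblast line, had received library compounds for 48 h at 10 or 5 uM depending on library, with 0.1% DMSO final. Phenoactivity is the Euclidean distance from each plate-position-corrected, correlation-weighted, top-dose replicate-averaged profile to the median vehicle profile.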

A549 = tested on: A549
Outline: as §1

DU145 = tested on: DU145
Outline: as §1

FB = tested on: FB
Outline: as §1

HEPG2 = tested on: HEPG2
Outline: as §1

OVCAR4 = tested on: OVCAR4
Outline: as §1

SMILES | Euclidean distance (786-O) | Euclidean distance (A549) | Euclidean distance (DU145) | Euclidean distance (FB) | Euclidean distance (HEPG2) | Euclidean distance (OVCAR4)
CC1(C)Cc2c(-c3ccccc3)c(-c3ccc(Cl)cc3)c(CC(=O)O)n2C1 [Licofelone] | 0.977 | 1.12 | 1.32 | 1.22 | 0.815 | 1.41
CNC(CC(=O)O)C(=O)O [NMDA (N-Methyl-D-aspartic acid)] | 0.691 | 1.26 | 0.677 | 0.867 | 0.901 | 0.706
CO/N=C(\C(=O)N[C@@H]1C(=O)N2C(C(=O)OC(C)OC(C)=O)=C(COC(N)=O)CS[C@H]12)c1ccco1 (some centres not stated) [Cefuroxime axetil] | 0.923 | 0.763 | 0.929 | 1.28 | 1.28 | 1.41
CCC(C)(C)C(=O)O[C@H]1C[C@@H](C)C=C2C=C[C@H](C)[C@H](CC[C@@H]3C[C@@H](O)CC(=O)O3)[C@H]21 [Simvastatin] | 1.35 | 0.686 | 1.1 | 1.4 | 1.9 | 1.18
Cc1cccc(Nc2cc(Cl)nc(SCC(=O)O)n2)c1C | 1.08 | 0.839 | 0.785 | 0.914 | 0.873 | 0.647
CN(C)C(=O)Nc1cccc(-c2ccc(N(C)C)cc2)c1 [Atglistatin] | 1.31 | 1.47 | 1.1 | 0.894 | 0.548 | 1.33
C[C@@H](CN1CC(=O)NC(=O)C1)N1CC(=O)NC(=O)C1 [Dexrazoxane HCl (ICRF-187. ADR-529)] | 1.38 | 1.71 | 1.21 | 1.96 | 1.47 | 1.89
C=C1/C(=C\C=C2/CCC[C@]3(C)[C@@H]([C@H](C)/C=C/[C@@H](O)C4CC4)CC[C@@H]23)C[C@@H](O)C[C@@H]1O [Calcipotriene] | 0.625 | 1.01 | 0.941 | 2.13 | 0.91 | 1.51
C=CC(=O)N1CCC[C@@H](n2nc(-c3ccc(Oc4ccccc4)cc3)c3c(N)ncnc32)C1 | 1.76 | 2.16 | 2.61 | 2.35 | 1.42 | 2.38
CC(C)(C)c1nc(-c2cccc(NS(=O)(=O)c3c(F)cccc3F)c2F)c(-c2ccnc(N)n2)s1 | 1.53 | 1.16 | 1.31 | 3.02 | 1.45 | 1.03
CN(N=O)C(=O)NC1C(O)OC(CO)C(O)C1O (configuration not stated) [Streptozotocin (STZ)] | 1.35 | 0.706 | 0.768 | 1.26 | 0.501 | 1.16
CCCCCCCCCCCCCCCCCCOP(=O)([O-])OC1CC[N+](C)(C)CC1 [Perifosine (KRX-0401)] | 1.95 | 1.09 | 0.853 | 1.23 | 2.19 | 1.79
N=C(NOCC(O)CN1CCCCC1)c1cccnc1 (configuration not stated) | 1.13 | 0.912 | 1.06 | 1.33 | 0.604 | 1.05
COc1c(-c2ccc3cc(NS(C)(=O)=O)ccc3c2)cc(-n2ccc(=O)[nH]c2=O)cc1C(C)(C)C [Dasabuvir(ABT-333)] | 1.78 | 1.78 | 1.27 | 1.48 | 1.05 | 1.42
O=C(NC[C@H](O)CO)c1ccncc1Nc1ccc(I)cc1F | 2.39 | 2.67 | 2.49 | 3.7 | 1.53 | 2.4
C[C@H](NC(=O)CCC(F)(F)F)C(=O)N[C@@H]1C(=O)N(CCO)c2ncccc2-c2ccccc21 | 0.859 | 0.929 | 1.3 | 0.741 | 0.66 | 1.09
CC(=O)Nc1ccc(C(=O)Nc2ccccc2N)cc1 [CI994 (Tacedinaline)] | 1.29 | 1.67 | 1.56 | 2.76 | 1.83 | 1.94
O=c1cc(N2CCOCC2)oc2c1ccc1ccccc12 | 0.913 | 1.57 | 1.41 | 3.23 | 1.42 | 4.01
COc1ccc(CN(CCN(C)C)c2ncccn2)cc1 [Thonzylamine] | 1.16 | 1.66 | 1.32 | 1.44 | 0.672 | 1.89
COc1cc(Br)c(Nc2nc(-c3c(C)nc4ncccn34)cs2)c(Br)c1 | 3.62 | 2.67 | 2.18 | 2.66 | 4.16 | 1.63
O=C(c1ccc(OCCN2CCCCC2)cc1)c1c(-c2ccc(O)cc2)sc2cc(O)ccc12 [Raloxifene] | 2.37 | 2.49 | 2.15 | 2.23 | 2.54 | 2.52

SMILES | Euclidean distance (786-O) | Euclidean distance (A549) | Euclidean distance (DU145) | Euclidean distance (FB) | Euclidean distance (HEPG2) | Euclidean distance (OVCAR4)
Cn1c(=O)cc(N2CCC[C@@H](N)C2)n(Cc2cc(F)ccc2C#N)c1=O [Trelagliptin succinate] | 0.808 | 1.21 | 1.04 | 1.06 | 0.54 | 1.49
CCCOc1ccc(C(=O)OCCN(CC)CC)cc1N [Proparacaine HCl] | 1.06 | 1.11 | 1.7 | 1.27 | 0.765 | 1.27
C[C@H]1CO[C@@H]2Cn3cc(C(=O)NCc4ccc(F)cc4F)c(=O)c(O)c3C(=O)N12 | 1.14 | 1.26 | 0.669 | 0.944 | 0.626 | 0.809
CNCCc1ccccn1 [Betahistine mesylate] | 0.848 | 0.566 | 1.17 | 0.999 | 0.422 | 0.933
COc1cc2c(cc1O)CC[C@@H]1[C@@H]2CC[C@]2(C)[C@@H](O)CC[C@@H]12 [2-Methoxyestradiol (2-MeOE2)] | 2.47 | 2.67 | 2.66 | 2.05 | 2.07 | 2.42
CC(N)C12CC3CC(CC(C3)C1)C2 (configuration not stated) [Rimantadine] | 0.735 | 0.64 | 0.671 | 1.35 | 0.621 | 1.37
COc1cc(Nc2ncc(F)c(Nc3ccc4c(n3)N(COP(=O)(O)O)C(=O)C(C)(C)O4)n2)cc(OC)c1OC [R788 (Fostamatinib) Disodium] | 1.37 | 2.39 | 2.15 | 3.19 | 0.696 | 2.19
Clc1ccc(C(c2ccccc2Cl)C(Cl)Cl)cc1 (configuration not stated) [Mitotane] | 0.994 | 0.919 | 1.27 | 1.79 | 1.84 | 1.45
O=C(N[C@H](CO)[C@H](O)c1ccc([N+](=O)[O-])cc1)C(Cl)Cl [Chloramphenicol] | 1.22 | 1 | 1.35 | 0.994 | 0.584 | 1.3
Cc1cc(C)nc(NS(=O)(=O)c2ccc(NC(=S)NC(=O)COc3ccc(Br)cc3Cl)cc2)n1 | 0.465 | 0.727 | 0.713 | 0.857 | 2.1 | 0.759
COC(c1ccccc1)(c1ccccc1)[C@H](Oc1nc(C)cc(C)n1)C(=O)O [Ambrisentan] | 1.45 | 0.738 | 1.17 | 0.718 | 2.03 | 1.52
CN(C)CC(=O)Nc1ccc2[nH]c(=O)c3ccccc3c2c1 | 1.25 | 1.08 | 0.921 | 1.3 | 1.34 | 1.07
O=C(O)C1(C(=O)O)CCC1.[NH2-].[NH2-].[Pt+2] [Carboplatin] | 2.76 | 1.98 | 2.65 | 2.23 | 2.58 | 2.66
NC(=O)[C@@H]1CSSCCC(=O)N[C@@H](CCCCN=C(N)N)C(=O)NCC(=O)N[C@@H](CC(=O)O)C(=O)N[C@@H](Cc2c[nH]c3ccccc23)C(=O)N2CCC[C@H]2C(=O)N1 [Eptifibatide Acetate] | 1.66 | 1.02 | 0.993 | 1.11 | 0.664 | 1.36
CN(C)CC/C=C1/c2ccccc2COc2ccc(CC(=O)O)cc21 [Olopatadine HCl] | 0.847 | 0.745 | 0.865 | 1.38 | 0.686 | 0.734
O=S(=O)(O)CCCCOC[C@H]1O[C@@H]2O[C@H]3[C@H](O)[C@@H](O)[C@@H](O[C@H]4[C@H](O)[C@@H](O)[C@@H](O[C@H]5[C@H](O)[C@@H](O)[C@@H](O[C@H]6[C@H](O)[C@@H](O)[C@@H](O[C@H]7[C@H](O)[C@@H](O)[C@@H](O[C@H]8[C@H](O)[C@@H](O)[C@@H](O[C@H]1[C@H](O)[C@H]2O)O[C@@H]8CO)O[C@@H]7COCCCCS(=O)(=O)O)O[C@@H]6COCCCCS(=O)(=O)O)O[C@@H]5COCCCCS(=O)(=O)O)O[C@@H]4COCCCCS(=O)(=O)O)O[C@@H]3COCCCCS(=O)(=O)O [Captisol (SBE-Œ≤-CD)] | 1.09 | 0.893 | 0.704 | 1.13 | 1.38 | 1.1
Cc1cccc(Oc2cnc(=O)[nH]c2)c1 | 1.47 | 1.3 | 1.39 | 1.47 | 0.543 | 0.931
O=C(O)Cc1ccccc1Nc1c(Cl)cccc1Cl [Diclofenac Sodium] | 1.2 | 0.988 | 0.729 | 1.14 | 0.995 | 0.677
C[C@H](Nc1ncnc2nc[nH]c12)c1cc2cccc(Cl)c2c(=O)n1-c1ccccc1 [Duvelisib (IPI-145. INK1197)] | 2.36 | 1.56 | 2.77 | 2.98 | 1.32 | 1.91
CCN(CC)C(=O)[C@@]1(c2ccccc2)C[C@H]1CN [Levomilnacipran Hydrochloride] | 0.986 | 0.786 | 1.17 | 1.23 | 0.649 | 0.997
CC(C)(Oc1ccc(C(=O)c2ccc(Cl)cc2)cc1)C(=O)O [Choline Fenofibrate] | 0.954 | 0.724 | 0.985 | 1.28 | 0.32 | 0.848
